# High-throughput results: PubChem, National Center for Advancing Translational Sciences (NCATS)
# HCV inhibitor = qHTS Assay for Inhibitors of Hepatitis C Virus (HCV) | Huh7.5.1 HCVcc-Cre infection, luciferase reporter, 44 h | Potency, µM (titrated, usually from 41.8 µM), without a hit: at the highest dose activity change, negative = inhibition, usual class: inhibitors | actives 3.4% (n = 340,000); further: potency means the concentration at half of the fitted maximal effect; on the % scale 0 is the no-effect control and ±100 the full control effect
#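 Seed cells (1,000/well) for 4 h; treat with compound and infect with HCVcc-Cre, moi about 0.5. Incubate 44 h, then detect luciferase activity.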
# Pf growth 48h = Primary qHTS for delayed death inhibitors of the malarial parasite plastid, 48 hour incubation; P. falciparum luciferase growth in erythrocytes, 48 h; Potency, µM (highest dose often 28.7 µM), without a hit: at the top dose activity change, negative = inhibition, usual class: inhibitors; actives 5.9% (n = 310,000); further: potency means the concentration at half of the fitted maximal effect; on the % scale 0 is the no-effect control and ±100 the full control effect
#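 A one-generation exposure of luciferase-tagged malaria parasites in RPMI 1640/Albumax erythrocyte culture, 37 C and 5% CO2. Inhibition is inferred from decreased luminescence after adding detection reagent.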
# HCMV inh = qHTS Assay for inhibitors of the human cytomegalovirus (HCMV). HFF cells, HCMV-luciferase reporter, 72 h; active compounds read low. activity change, negative = inhibition, % at 57.5 µM. actives 4.5% (n = 410,000); in the data active means activity change below about -60%; inconclusive means no clear call, values can overlap the other calls; inactive means above about -39%; further: on the % scale 0 is the no-effect control and ±100 the full control effect
#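 Inhibition of viral replication was scored as loss of reporter luminescence in HFFs infected with HCMV-luciferase (MOI 1 PFU/cell) for 72 h; compounds tested at 2 doses, normalized to buffer and Salinomycin controls.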
# CHX counter = Cycloheximide Counterscreen for Small Molecule Inhibitors of Shiga Toxin | cell reporter, cycloheximide protein synthesis inhibition counterscreen | max response, % | actives 12% (n = 300,000) | AID 2314, 2010; in the data active means max response mostly above about 13%, no sharp cut-off; inactive means mostly below about 14%; further: read at 38.3 µM for the half of the compounds with a filed dose; 0% is about no effect
# Shiga inhibitor = A qHTS for Small Molecule Inhibitors of Shiga Toxin | Vero cells, Shiga toxin protein synthesis inhibition reporter | inhibition, % at 38.7 µM | actives 9.2% (n = 290,000) | AID 2315, 2010; in the data active means inhibition mostly above about 28%, no sharp cut-off; inactive means mostly below about 43%; further: 0% is about no effect
# Pf growth 96h = Primary qHTS for delayed death inhibitors of the malarial parasite plastid, 96 hour incubation | AID 504834, 2011 | Potency, µM (highest dose often 28.7 µM), without a hit: top-dose activity change, negative = inhibition, actives largely listed as inhibitors | P. falciparum luciferase reporter growth, 96 h | actives 6.9% (n = 320,000); further: potency means the concentration at half of the fitted maximal effect; on the % scale 0 is the no-effect control and ±100 the full control effect
#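 Two-generation exposure (96 h) targets delayed-death phenotype. Reporter parasites carrying integrated firefly luciferase, in red cells at 2% hematocrit and 0.05% parasitemia final, kept at 37 C, 5% CO2; luminescence loss indicates inhibition.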
# * = called active by the depositor; i = inactive; ? = inconclusive; . = no result shown; + = active, no number. Only some compounds are listed: those with a hit (about 21% of all), similar ones and a draw of the others. Unless noted, the call rests on the fitted dose curve; in most records, active means well fitted inhibition curve with a large enough effect; inconclusive means small, poorly fitted or top-dose-only effect, or another doubt; inactive means no such curve, though single readings can be large or run the other way.
SMILES,HCV inhibitor,Pf growth 48h,HCMV inh,CHX counter,Shiga inhibitor,Pf growth 96h
CCc1ccc(N(CC(=O)NC2CCCCC2)C(=O)CCC(=O)Nc2ccccn2)cc1,-24%,-19%,-15,-3,-8,?
CCc1ccc(NC(=O)NNC(=O)c2ccc3ccccc3c2O)cc1,6%,-7%,-82*,-4,-9,-14%
COc1nc(-c2ccccc2Cl)ccc1C#N,11%,-12%,-15,9,8,1%
Cc1nnc2sc(SCC(=O)Nc3nccs3)nn2c1=O,13%,?,5,2,-1,1.7µM*
CCCC(=O)Nc1ccc2c(c1)Cc1ccccc1-2,-4%,61%,26,28*,119*,?
CN(CC(=O)Nc1c(Cl)cccc1Cl)C(=O)c1ccccc1Cc1ccccc1,0%,13µM*,?,.,.,?
OC(CNCCc1ccc(Cl)cc1)COc1ccc2ccccc2c1 (stereo not drawn),?,-3%,-37,4,21,19%
CC1C(=O)N2CCCc3cc(NC(=O)C(=O)NCCN4CCOCC4)cc1c32 (stereo not drawn),21%,20%,-5,.,.,25%
COc1ccccc1N(CC(=O)NCCSCc1cccc(C)c1)S(=O)(=O)c1ccccc1,13µM*,?,-37,5,-24,-28%
Cc1cccc(-c2noc(-c3ccccc3C(=O)NCc3ccco3)n2)c1,-10%,36%,30,75*,125,34%
CCC(=NCc1cc(OC)cc(OC)c1)c1c(O)n(C)c(=O)n(C)c1=O,6.3µM*,.,-90*,2,-10,20%
Cc1ccc(Cn2c(C)c3cnn(CC(=O)NC4CCCC4)c(=O)c3c2C)cc1,6%,1%,-16,10*,30*,9.3µM*
COc1ccc(/C=C/C(=O)Nc2cccc(S(=O)(=O)NC3=NCCCCC3)c2)cc1,?,56%,-5,26*,74*,90%
CN(C(=O)C1CCC(=O)N(CCc2ccc(Cl)cc2)C1)C1CCOCC1 (stereo not drawn),16%,3%,-9,-2,-13,?
CCC(=O)N1CCc2cc(Br)cc(S(=O)(=O)CCC(=O)NCCc3ccc(Cl)cc3)c21,.,.,-21,.,.,.
COc1ccc(N(Cc2ccccc2)C(=O)CSc2nnc(Cn3nnc4ccccc43)o2)cc1,14µM*,?,-23,-1,6,.
O=C(NC1CCCc2c1cnn2-c1cc(F)cc(F)c1)c1cc[n+]([O-])cc1 (stereo not drawn),4%,?,16,-2,-11,-12%
COc1ccc(OC)c(/C=C/C(=O)Nc2cccc(S(=O)(=O)NC3=NCCCCC3)c2)c1,?,10µM*,-18,.,.,?
O=C(NN=C1CCN(Cc2ccccc2)CC1)c1ccccc1O,-23%,12%,-28,22*,35*,0%
Cc1cc(-c2csc(N)n2)c(C)n1Cc1ccco1,?,-3%,-30,36*,33,?
O=C(c1cc(-c2cccc(O)c2)on1)N1CCOCC1,1%,153%,179,13*,23*,-17%
Cc1ccc(/C=C/C(=O)Nc2ccc([N+](=O)[O-])cc2)o1,-24%,-5%,16,36*,75*,-3%
Cc1nnc2c(N3CCN(c4ccc(F)cc4)CC3)nc3ccc(C(=O)c4ccccc4)cc3n12,.,.,0,.,.,.
Cc1cc(C)n2nc(CNC(=O)c3cccc(Cl)c3)nc2n1,.,.,3,.,.,.
O=C(CSc1c2c(nc3ccccc13)CCCC2)NCc1ccco1,?,?,-35,-5,-9,-11%
SMILES,HCV inhibitor,Pf growth 48h,HCMV inh,CHX counter,Shiga inhibitor,Pf growth 96h
COc1cc(/C=N/NC(=O)CC23CC4CC(CC(C4)C2)C3)cc(Br)c1OCC(=O)N(C)C,?,13µM*,0,-2,-6,?
CCOCCCNC(=O)c1ccc(N(C)S(=O)(=O)c2ccc(OC)cc2)cc1,-4%,-1%,-103*,-4,-21,.
CC(C)(C)c1cc(NC(=O)CCl)n(-c2ccccc2)n1,?,?,?,-1,-8,?
CCOC(=O)C1CCN(C(=O)C(C)N(c2ccc(Oc3ccccc3)cc2)S(C)(=O)=O)CC1 (stereo not drawn),10µM*,?,5,-2,3,?
CC(=O)c1cccc(Nc2nc(-c3ccccc3)nc3ccccc23)c1,10µM*,?,-31,-1,-11,-16%
CCOc1ccc(/C=N/NC2=NCCCCC2)cc1,6%,30%,-13,19*,27*,17%
CC(C)=CC(=O)N1CC[C@@H](N2CCN(c3ccccc3F)CC2)[C@H](O)C1,3%,-15%,23,-3,-16,?
COc1ccc(OC)c(-c2noc(N3CCN(c4cccc(C)c4C)CC3)n2)c1,.,.,-7,.,.,.
COc1ccc(S(=O)(=O)N2CCc3ccccc32)cc1C(=O)N(CC(C)C)C1CCS(=O)(=O)C1 (stereo not drawn),5%,?,17,.,.,?
CCOc1cc(/C=C/C(=O)c2ccc3c(c2)OCCO3)ccc1OCC(=O)N(C)C,?,?,-77*,-5,-9,?
Cc1ccc(O)c(Nc2c3ccccc3nc3ccccc23)c1,10µM*,?,-36,21*,33*,22%
COC(=O)c1c(-c2ccc(F)cc2)csc1NC(=O)c1ccco1,-9%,-6%,3,61*,94*,?
O=C(CSc1nc2ccccc2c(=O)n1CC1CCCCC1)N1CCOCC1,?,9.3µM*,-14,-5,-15,13µM*
COCCCNC(=S)N/N=C/c1ccc(OC)cc1,-8%,-53%,?,10*,13,-56%
COC(=O)c1c(C)oc2ccc(N(C(=O)c3ccncc3)S(=O)(=O)c3ccc(C)cc3)cc12,?,7%,.,-2,25,.
Cc1ccc(-c2csc(/C(C#N)=C/Nc3ccc4c(c3)OCCO4)n2)cc1,?,34%,33,-1,-12,78%
COc1cccc(/C=N/NC(N)=S)c1OCc1ccccc1Cl,?,?,-78*,-4,-9,?
CCOc1ccccc1C(=O)Nc1ccc2c(c1)C(=O)NC2=O,2%,20%,-13,-2,.,?
CSc1cccc(NC(=O)C(=O)NCc2ccccc2)c1,10%,32%,-11,-1,5,8%
Cc1cc(C)cc(-n2nc(C)cc2N)c1,10µM*,.,33,-4,50,32%
COCCN(CCOC)Cc1c(O)ccc2c1O/C(=C\c1ccco1)C2=O,21%,.,-21,-1,3,-15%
COc1ccc(/C=N/NC(=O)c2cccc(NC(=O)c3ccccc3)c2)c(C(=O)O)c1OC,-6%,14%,-10,32*,28,-8%
CCOC(=O)CN1CC23C=CC(O2)C(C(=O)NCc2cccs2)C3C1=O (stereo not drawn),-1%,.,9,-3,-19,?
